Assay outcomes from PubChem.
Giardia kill: Small Molecules that selectively kill Giardia lamblia: qHTS; Giardia lamblia trophozoite viability; activity change, % at 7.66 µM, hits read low; 340,000 tested, 0.15% active; AID 540267, 2011; in the data active = activity change below about -80%; inconclusive = between about -30% and that limit;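 note: parasites exposed to compound for two days anaerobically before the ATP read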
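Luminescent ATP signal served as the viability read-out, measured 15-30 min after adding ATP detection reagent to trophozoites that had been incubated with compounds for 48 hrs at 37 deg C anaerobically at 100 cells/well.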
Gal4-VP16 FLuc: VP16 counterscreen qHTS for inhibitors of ROR gamma transcriptional activity. Drosophila S2 Gal4-VP16 UAS-luciferase, luminescence, 20 h. Potency, µM (titrated, usually from 53.6 µM), actives largely listed as inhibitors. 310,000 tested, 3.5% active. AID 2546, 2010;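 note: Gal4-VP16 expression switched on by copper sulfate through the metallothionein promoter; nearly all actives have a fitted effect of over 50% in size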
Integrin act MD: qHTS for Activators of Integrin-Mediated Alleviation for Muscular Dystrophy. alpha7betagal myoblasts, beta-gal FDG fluorescence, 48 h. Potency, µM (titrated, usually from 38.3 µM), usual class: activators. 350,000 tested, 0.064% active; note: nearly all actives have a fitted effect of over 60% in size
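Alpha7betagal+/- myoblasts (passage 13) were plated 16-24 hr, then exposed to compounds (1:260 dilution of DMSO stock) for 48 hours at 37C. After MPER lysis, β-galactosidase reporter activity was read as FDG fluorescence (ex 480/em 540) after 30 minutes.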
ERG Ets-DNA blk: qHTS for Small Molecule Inhibitors of the ERG Ets/DNA interaction. 370,000 tested, 0.028% active. AID 624246, 2012. Potency, µM (highest dose often 76.9 µM), hits mostly inhibitors. fluorescence polarization, His-ERG Ets domain / labelled DNA; active = well fitted inhibition curve with a large enough effect in the polarisation, with a control signal flat; inconclusive = small, poorly fitted or top-dose-only effect, or effect the other way, or a change in a side signal; inactive = no such curve, though single readings can be large or run the other way; the % refers to the polarisation;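 note: polarization taken with two DNA probes labelled with fluorescein and Texas red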
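His-tagged ERG Ets domain (1 uM in the protein solution; 300mM KCl, 50mM Tris-HCl, 1mM EDTA, 1mM DTT, pH 7.5) received compound, then a probe mix of 5 nM fluorescein-DNA and 100nM Texas-615-DNA. Fluorescence polarization was read for both dyes.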
RORgamma inh: qHTS for inhibitors of ROR gamma transcriptional activity | Nuclear receptor ROR-gamma (Mus musculus), P51450 | Drosophila S2 Gal4-RORgamma UAS-luciferase reporter, 20 h | Potency, µM (series often up to 53.6 µM), hits mostly inhibitors | 310,000 tested, 5.4% active; note: nearly all actives have a fitted effect of over 60% in size
Target sequence (P51450 whole entry, looked up, the tested form may be a part): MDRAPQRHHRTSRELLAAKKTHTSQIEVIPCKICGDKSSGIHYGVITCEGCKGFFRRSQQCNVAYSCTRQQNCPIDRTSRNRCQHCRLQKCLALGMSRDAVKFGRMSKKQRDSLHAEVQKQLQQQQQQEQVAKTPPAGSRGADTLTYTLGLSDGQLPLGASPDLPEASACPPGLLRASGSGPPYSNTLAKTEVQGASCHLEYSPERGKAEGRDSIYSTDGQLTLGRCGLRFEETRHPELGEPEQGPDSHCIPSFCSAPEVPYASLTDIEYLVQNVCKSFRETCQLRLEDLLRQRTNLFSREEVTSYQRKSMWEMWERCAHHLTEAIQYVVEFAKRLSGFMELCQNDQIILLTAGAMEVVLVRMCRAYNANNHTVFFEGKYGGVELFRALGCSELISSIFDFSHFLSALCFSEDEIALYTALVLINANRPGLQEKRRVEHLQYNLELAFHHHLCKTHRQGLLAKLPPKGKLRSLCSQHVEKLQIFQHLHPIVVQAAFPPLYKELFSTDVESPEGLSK
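Using a luciferase readout, inhibitors were identified by reduced reporter activity in Drosophila cells coexpressing a copper-inducible Gal4–ROR gamma fusion and UAS-driven Photinus luciferase, incubated 20 hr after 700 uM copper sulfate.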
Hits are given with their value; . = inactive; ? = inconclusive; / = no result given; ! = repeats disagree; [ ] = remark or other dose. The full list was thinned out, with hits kept by preference. Unless noted, calls come from the whole dose curve; as a rule, active = well fitted curve in the direction sought with a large enough effect; inconclusive = small, poorly fitted or top-dose-only effect, or another doubt; inactive = no such curve, though single readings can be large; an effect the other way counts as inactive or inconclusive.

SMILES	Giardia kill	Gal4-VP16 FLuc	Integrin act MD	ERG Ets-DNA blk	RORgamma inh
O=C(Nc1nccs1)c1ccc2ccccc2c1	.	6.3µM	.	.	7.9µM
COc1ccc(-c2cn3nc(N4CCCC(C(=O)Nc5ccccc5F)C4)sc3n2)cc1 (stereo not drawn)	/	/	/	.	/
Cc1nc2ccccc2n1CCOc1ccccc1	.	?	.	.	.
Cc1cc2cc(CNC(=O)c3cccc([N+](=O)[O-])c3)ccc2n1C	.	.	.	.	.
O=C(Nc1nccs1)c1ccc([N+](=O)[O-])cc1Cl	?	?	.	.	11µM
CC1(C)Cc2ccccc2C(NNC(=O)c2ccccn2)=N1	.	0.1µM	.	.	0.0501µM
COc1ccccc1Cn1c(C)nc2ccccc21	.	?	.	.	14µM
COc1ccc(C(=O)NC(=S)Nc2nc(C)c(C(=O)N(C)C)s2)cc1	.	.	.	.	?
N#C/C(=C/c1ccc(N2CCCCC2)cc1)c1cccc(F)c1	.	.	.	.	.
Cc1ccc(NS(=O)(=O)c2ccc3c(c2)NC(=O)CCS3)cc1C	.	?	?	.	?
O=C1c2ccc([N+](=O)[O-])cc2S(=O)(=O)N1Cc1ccccc1	.	?	.	.	.
O=C(Oc1coc(CSc2ncccn2)cc1=O)c1cccc([N+](=O)[O-])c1	.	.	.	.	.
Cc1ncc([N+](=O)[O-])n1CCOC(=O)Nc1ccc([N+](=O)[O-])cc1	-83	.	.	.	.
C=CCn1c(P(=O)(O)c2ccccc2)nc2ccccc21	.	.	.	.	.
O=C(Nc1ccc(Cl)cc1)C1CCN(S(=O)(=O)c2ccc(Br)s2)CC1	/	/	/	.	/
COc1ccc(-n2c(CN3CCN(c4ccccn4)CC3)nc3ccc([N+](=O)[O-])cc3c2=O)c(OC)c1	.	.	.	.	.
COc1cc(/C=C2\SC(c3ccc(C)cc3)=NC2=O)ccc1O	.	10µM	.	/	14µM
NNC(=S)Nc1c(Br)cc(F)cc1Br	.	?	.	.	6.3µM
O=C(Nc1ccccc1Cc1ccccc1)c1ccccc1NS(=O)(=O)c1ccc(Cl)s1	.	13µM	.	.	?
O=C(COC(=O)COc1cccc(C(F)(F)F)c1)Nc1ccc(N2CCOCC2)cc1	.	/	.	.	/
COc1ccccc1C1(O)CCN(CCCn2c3ccccc3c3ccccc32)CC1	/	.	/	/	.
CCC1=C2CC[C@H]3C(=O)N(c4ccccc4)C(=O)[C@H]3[C@H]2[C@@]2(C)C(=O)N(Cc3ccccc3)C(=O)N2C1=O	/	.	/	/	.
Cc1ccc(-n2cc(CN3CCC(CO)(Cc4ccccc4)CC3)cn2)cc1	/	.	/	/	.
CC(C)(C)C1=NN(C(=O)c2ccccc2)C(O)(C(C)(C)C)C1 (stereo not drawn)	.	.	.	.	.
Cn1c(=O)c([N+](=O)[O-])c(-n2ccnc2)c2ccccc21	.	7.94µM	.	.	?
SMILES	Giardia kill	Gal4-VP16 FLuc	Integrin act MD	ERG Ets-DNA blk	RORgamma inh
CC(=O)Nc1nc2ccccc2n1Cc1ccccc1	.	5.6µM	.	/	2.2µM
O=C(/C=C/c1ccco1)NC(=S)Nc1cc(C(F)(F)F)ccc1N1CCOCC1	.	?	.	.	6.3µM
Cc1ccc2nc(NC(=S)NC(=O)c3cccs3)sc2c1	?	3.2µM	.	.	1.1µM
CC(=O)N1/C(=C/c2ccc(N(C)C)cc2)C(=O)c2ccccc21	.	?	.	.	?
Oc1ccccc1-c1cc(-c2ccc(F)cc2)n[nH]1	.	.	.	.	?
CCOC(=O)c1sc2ncn(CC(=O)Nc3ccc(C)cc3Br)c(=O)c2c1C	/	/	/	.	/
C=CCn1c(=S)[nH]c2scc(-c3ccc(C)o3)c2c1=O	.	1.26µM	.	.	0.282µM
CC1Cc2ccccc2N1c1ncnc(N)c1[N+](=O)[O-] (stereo not drawn)	?	?	?	.	4.5µM
O=C(N/N=C/c1cccc(O)c1)NC1CCCCC1	.	.	.	.	?
Cc1nn(Cc2ccc(C(=O)NN)o2)c(C)c1Cl	.	.	.	.	.
Cc1ccnc2nc(C(=O)OCC(=O)Nc3ccc4c(c3)OCCO4)nn12	.	/	.	.	/
Cc1ccccc1N=Nc1ccc(N=Nc2c(O)ccc3ccccc23)c(C)c1	/	.	/	/	.[10 µM]
COc1ccc(O[C@H]2C=C[C@@H](c3ccccc3)O[C@H]2COC(=O)CC/C(C)=N\O[C@@H](C)c2cn([C@H]3COC[C@H]3O)nn2)cc1	/	.[10 µM]	/	/	.[10 µM]
CCCC[C@@H]1CCCO[C@@](C(=O)NCCOC)(C(F)(F)F)C1	.	.	/	/	.
O=C(N/N=C/c1cc(Cl)cc([N+](=O)[O-])c1O)NC12CC3CC(CC(C3)C1)C2	.	?	.	.	4µM
S=C(NCc1ccco1)Nc1cc(Cl)c(Cl)cc1Cl	.	?	.	.	?
Cc1cccc(NC(=S)NCc2ccccc2Cl)c1C	.	3.98µM	.	.	5.01µM
COc1ccc(-c2nc3ccccc3n2OCC(=O)O)cc1	?	12.6µM	.	.	?
Oc1csc(Cc2nc(-c3ccc4ccccc4c3)cs2)n1	.	.	.	.	11µM
CC1(C)Cc2c(sc3ncnc(N)c23)CO1	.	.	.	.	.
Cc1cc(C(=O)Nc2cccc3ccccc23)c(C)o1	?	.	7.9µM	.	.
CC(C)(C)OC(=O)NCc1ccc(CNC(=O)c2[nH]cnc2C(=O)N[C@@H](Cc2ccccc2)C(=O)OC(C)(C)C)cc1	.	20µM	.	.	11µM
ON=C1c2ccccc2-c2ccc(F)cc21	.	/	.	.	/
Cc1ccc(O)c(CNc2cnc3ccccc3c2)c1	.	.	.	.	.[1.91 µM]
CCCCCCCCN=C(N)c1ccc(C(=O)OCC2CCCCC2)cc1	/	.	/	/	7.9µM
O=C(COc1ccccc1Cl)NC(=S)Nc1ccc(CN2CCOCC2)cc1	.	.	.	.	.
COC(=O)c1sc(NC(=S)NC(=O)c2ccc(F)cc2)nc1C	/	.[10 µM]	/	/	.
